Assay results as given in the supplement of paper PMC11732987, “Enantioselective OTUD7B fragment discovery through chemoproteomics screening and high-throughput optimisation” (Communications Chemistry, 2025).

Biological target: COPS5 (UniProt Q92905)
Assay: log2 ratio of Biotin-Ahx-Ub-VS probe labelling (fragment/DMSO); higher = less target engagement (more negative = stronger competition), active = hit call of the paper (q ≤ 0.05, log2 ratio ≤ -1)
Conditions: compound concentration: 200 uM; treatment time: 3 h
Experimental: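 Competitive ABPP in HEK293T cell lysate. Lysates were treated with each chloroacetamide fragment at 200 µM for 3 h, then with Biotin-Ahx-Ub-VS (0.5 µM, 1 h), NeutrAvidin-enriched and analysed by diaPASEF LC-MS/MS. Protein LFQ was median-normalised; average log2 ratio is fragment/DMSO from an unpaired t-test (n=3 treated, n=44 DMSO). Hits: q ≤ 0.05, log2 ratio ≤ -1, unique peptides ≥ 2.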

COPS5, sequence (Q92905 whole entry, looked up, the tested form may be a part): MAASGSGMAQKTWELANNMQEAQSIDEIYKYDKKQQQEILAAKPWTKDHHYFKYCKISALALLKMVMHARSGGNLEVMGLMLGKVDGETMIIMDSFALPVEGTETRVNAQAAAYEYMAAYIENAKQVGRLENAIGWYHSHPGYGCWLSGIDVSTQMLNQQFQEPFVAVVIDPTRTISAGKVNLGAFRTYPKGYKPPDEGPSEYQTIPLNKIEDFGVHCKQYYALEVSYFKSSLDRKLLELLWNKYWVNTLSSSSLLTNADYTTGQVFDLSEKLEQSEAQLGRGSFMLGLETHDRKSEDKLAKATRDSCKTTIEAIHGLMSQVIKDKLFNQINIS

log2 ratio of Biotin-Ahx-Ub-VS probe labelling, inactive:
CNC(=O)C1(NC(=O)CCl)CCCCC1 0.00317, Cc1cccc2nc(CCNC(=O)CCl)cn12.Cl -0.0623, CCN(C(=O)CCl)C1CCCCC1 0.0876, O=C(CCl)N1CCCN(C(=O)c2ccc(Cl)cc2)CC1 0.0384, O=C(CCl)N1CCOC2(CCC2)C1 0.247, Cl.O=C(CCl)N1CC(c2ccc(Br)cn2)C1 -0.0867, Cc1ccc(CN(C)C(=O)CCl)o1 0.0171
